PubChem BioAssay AID589 (National Center for Advancing Translational Sciences (NCATS), 2007)
Screen size: about 59,000 compounds; about 6,200 (11%) were called active. Inconclusive results (about 9%) are left out. Cut-off read from the data, not from the text of the source: active = max dye-equivalent concentration above about 10 nM; inconclusive = mostly about 1.1 nM to 9.6 nM; inactive = weaker than that. The list comes from a sample in which actives are over-represented; it also holds similar structures and randomly drawn compounds. Some compounds were tested as several samples or in several runs, with calls that do not always agree.

Assay: qHTS Assay for Spectroscopic Profiling in 4-MU Spectral Region
Settings: compound autofluorescence, 340/450 nm, 4-MU equivalents; stronger effect = higher value
Text: NIH Molecular Libraries Screening Centers Network [MLSCN] NIH Chemical Genomics Center [NCGC] […] Occasionally, the artifactual effect may originate from the compounds own spectral or other biophysical properties which generally tend to track its assay concentration. Pre-screening/profiling the library with respect to the compounds spectral properties should help one exclude false positives early on. While the most informative fluorescent profiling data set is obtained by performing a full excitation and emission scan of each well by using a monochromator-based plate reader, such an approach is practical only on a very limited scale as scanning each well requires long time. An alternative approach, applied here, is to perform plate reader scans using selected excitation and emission wavelength pairs to generate a multidimensional relational database that correlates compound concentration and the respective relative fluorescence intensity at a given wavelength set. A standard curve of 4-methylumbelliferone (4-MU) present on each plate as six-point concentration series, was used to compute a normalized fluorescence response, termed dye-equivalent concentration, for each compound at each concentration.
NCGC Assay Protocol Summary: Buffer: 100 mM Tris buffer, pH 8.0 Dye standard plate: The wells in columns 1 through 4 of a Kalypsys polypropylene 1536-well compound plate were filled with standard solutions of fluorophore corresponding to the spectral region of interest. Solutions of 4-MU were placed in the following wells: A1, B1: 3 mM, A2, B2: 300 uM, A3, B3: 30 uM, A4, B4: zero (DMSO), C1, D1: 3 uM, C2, D2: 900 nM, C3, D3: 300 nM, C4, D4: zero (DMSO). Assay Steps: Six uL of buffer were dispensed to 1536-well Greiner black plates. Compounds and dye standards (23 nL) were transferred via Kalypsys PinTool. The plates were incubated for 15 min at room temperature, and then read on ViewLux (Perkin-Elmer) High-throughput CCD imager using 340 nm and 450 nm excitation and emission filter set. Keywords: NIH Roadmap, MLSCN, MLI, MLSMR, qHTS, NCGC, Fluorescent Profiling, 4MU, 4-MU

| SMILES | max dye-equivalent concentration | outcome |
| --- | --- | --- |
| CC(C)CCC1(CCN)C(=O)NC(=O)NC1=O | inactive | – |
| CC(C)(O)[C@H]1[C@H]2OC(=O)[C@@H]1[C@]1(O)C[C@H]3O[C@]34C(=O)O[C@H]2[C@]14C | inactive | – |
| CC(=O)O[C@H]1CC[C@@]2(C)[C@@H](CC[C@H]3[C@H]2CC(=O)[C@]2(C)[C@@H]3C[C@@H](N3CC3)[C@H]2C(C)=O)C1 | inactive | – |
| NC[C@H](O)c1ccc(O)cc1 | inactive | – |
| CC(=O)NBr | inactive | – |
| O=C(Nc1cccc(F)c1)N1CC[C@@]2(CCCN(C(=O)Oc3ccccc3)C2)C1 | inactive | – |
| NCCc1c[nH]c2ccc(O)cc12 | inactive | – |
| Cc1cccc(-n2c(C)nc3cc(C(=O)N4CCC5(CC4)OCCO5)ccc32)c1 | inactive | – |
| C[C@]12CC[C@H](O)C[C@@H]1CC[C@H]1[C@H]2CC[C@]2(C)C(=O)CC[C@@H]12 | 69 nM (active) | inactive |
| C[C@@]12CC[C@H]3[C@@H](CC[C@]4(O)C[C@H](O)CC[C@@]34C=O)[C@]1(O)CC[C@@H]2C1=CC(=O)OC1 | inactive | – |
| CN1CCN(C(=O)O[C@@H]2c3nccnc3C(=O)N2c2ccc(Cl)cn2)CC1 | inactive | – |
| CS(=N)(=O)CC[C@H](N)P(=O)(O)O (stereo partly specified) | inactive | – |
| CCN1C[C@@]2(COC)CC[C@H](OC)[C@]34[C@@H]1[C@]1(OCO[C@@]15C[C@@H](OC)C1C[C@H]3[C@H]5[C@@H]1OC)[C@H](O)[C@@H]24 | inactive | – |
| C[C@H](Br)C(=O)N[C@H](CO)C(=O)O | inactive | – |
| c1csc(CN2CC3(CCNCC3)C2)n1 | inactive | – |
| CC(C)(O)/C=C\C(=O)[C@](C)(O)[C@H]1[C@H](O)C[C@]2(C)[C@@H]3CC=C4[C@@H](C=C(O)C(=O)C4(C)C)[C@]3(C)C(=O)C[C@@]12C | inactive | – |
| c1ccc2c(c1)[I+]c1ccccc1-2 | inactive | – |
| CSC1=NP(=S)(SC)N(C)c2nc3n(c21)CCC3 (stereo unspecified) | 22 nM (active) | – |
| O=C(c1cc2nc(-c3ccccc3)cc(-c3ccccc3)n2n1)N1CCC2(CC1)OCCO2 | 64 nM (active) | – |
| COc1ccc(C2NCc3ccc4c(c3-n3cccc32)OCO4)cc1OC (stereo unspecified) | inactive | – |
| c1ccc(CN2CC[C@@]3(CCCNC3)C2)cc1 | 11 nM (active) | – |
| C[C@]12CC[C@H](O)CC1=CC[C@@H]1[C@H]2CC[C@]2(C)C(=O)CC[C@H]12 | inactive | – |
| c1ccc(N2CC[C@@]3(CCCNC3)C2)nc1 | inactive | – |
| CC1=CC(=O)C2=C(C)C[C@H](O)[C@@H]3[C@@H](OC(=O)[C@H]3C)[C@H]12 | inactive | – |
| O=C1C2CCN(CC2)C1(CO)CO | inactive | – |

| SMILES | max dye-equivalent concentration | outcome |
| --- | --- | --- |
| CCNC[C@H](O)c1cccc(O)c1 | inactive | – |
| C/C(CCc1c[nH]c2ccccc12)=N\O | 13 nM (active) | – |
| NCCc1ccc(S(=O)(=O)F)cc1 | inactive | – |
| C[C@H]1CC[C@@]2(NC1)O[C@@H]1C[C@H]3[C@@H]4CC=C5C[C@@H](O)CC[C@]5(C)[C@@H]4CC[C@]3(C)[C@@H]1[C@@H]2C | inactive | – |
| C[C@@]12CC[C@H](O)C[C@@H]1CC[C@@H]1[C@@H]2CC[C@@]2(C)[C@@H](C3=CC(=O)OC3)[C@H](O)C[C@]12O | inactive | – |
| CCOC(=O)c1c(-c2ccccc2)oc2ccc(OC(=O)N(C)C)cc12 | 50 nM (active) | – |
| CCN1C[C@]2(C)CC[C@H](O)[C@@]34[C@@H]5CC6[C@@H](OC)C[C@@](O)([C@@H]5[C@@H]6O)[C@H](C[C@@H]23)[C@H]14 | inactive | – |
| C[N+]1(C)C2CC(OC(=O)C(CO)c3ccccc3)CC1[C@@H]1O[C@H]21 (stereo partly specified) | inactive | – |
| NC(=O)c1ccc(OC[C@H](O)CN2CC=C(c3ccc(F)cc3)CC2)cc1 | inactive | – |
| COc1cc(C[C@H](C)N)c(OC)cc1I | inactive | – |
| CC[C@]1(O)C(=O)OCc2c1cc1n(c2=O)Cc2cc3ccccc3nc2-1 | 2300 nM (active) | – |
| Cc1ccc(S(=O)(=O)O[C@H]2CN3CCC2CC3)cc1 | inactive | – |
| O=C(O)C(=O)Cc1ccc2c(c1)OCO2 | inactive | – |
| C=CCN1C(=O)C2(C(C(=O)OCC)=C(N)Oc3c2c(=O)oc2ccccc32)c2ccccc21 (stereo unspecified) | inactive | – |
| O=C(c1cc(-c2ccncc2)nc2ccccc12)N1CCC2(CC1)OCCO2 | inactive | – |
| CCN(CC)CCn1ncc2c(N)ncnc21 | inactive | – |
| c1csc(CN2CCCC3(CCNCC3)C2)n1 | inactive | – |
| CC(=O)c1c(O)c(C)c(O)c(Cc2c(O)c3c(c(C(=O)/C=C\c4ccccc4)c2O)OC(C)(C)C=C3)c1O | inactive | – |
| COC(=O)C(O)(c1ccc(NC(=O)c2ccco2)c(OC)c1)C(F)(F)F (stereo unspecified) | inactive | – |
| CC[C@@](O)(C(=O)O)c1cc2n(c(=O)c1CO)Cc1cc3ccccc3nc1-2 | 840 nM (active) | – |
| N[C@H](C(=O)O)c1cc(=O)[nH]o1 | inactive | – |
| CN1[C@@H]2CC[C@H]1CC(OC(=O)c1cc(Cl)cc(Cl)c1)C2 (stereo partly specified) | inactive | – |
| NCC[Se][Se]CCN | inactive | – |
| CCOC(=O)c1c(N)n(Cc2ccccc2)c2nc3ccccc3nc12 | 1100 nM (active) | – |
| CCN1c2nc3c(C)cccn3c(=O)c2CC2(C(=O)N(C)C(=O)N(C)C2=O)C1C (stereo unspecified) | 29 nM (active) | – |
